In the library only some 21% were active in any assay of this set; here they are far more common.
Shiga toxin inh = Shiga toxin inhibition | Vero cells, Shiga toxin protein synthesis inhibition reporter | inhibition, % at 38.7 µM | actives 9.2% (n = 290,000); in the data active means inhibition mostly above about 28%, no sharp cut-off; inactive means mostly below about 43%; further: 0% is about no effect
Pf growth 48h = P. falciparum growth inhibition at 48 hours (one generation); actives 5.9% (n = 310,000); AID 504832; Potency, µM (titrated, usually from 28.7 µM), without a hit: at the top dose activity change, negative = inhibition, actives largely listed as inhibitors; P. falciparum luciferase growth in erythrocytes, 48 h; further: potency means the concentration at half of the fitted maximal effect; on the % scale 0 is the no-effect control and ±100 the full control effect
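First compound was added to culture medium, then infected red cells at 0.1% parasitemia and 2% hematocrit (final). After incubation at 37 C under 5% CO2, luciferase detection reagent was dispensed and light output recorded.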
CHX counter = counter-screen hit for Shiga toxin inhibitors, cycloheximide | max response, % | AID 2314 | actives 12% (n = 300,000) | cell reporter, cycloheximide protein synthesis inhibition counterscreen; in the data active means max response mostly above about 13%, no sharp cut-off; inactive means mostly below about 14%; further: read at 38.3 µM for the half of the compounds with a filed dose; 0% is about no effect
HCMV antiviral = human cytomegalovirus inhibition | HFF cells, HCMV-luciferase reporter, 72 h; hits give low values | activity change, negative = inhibition, % at 57.5 µM | actives 4.5% (n = 410,000); in the data active means activity change below about -60%; inconclusive means no clear call, values can overlap the other calls; inactive means above about -39%; further: on the % scale 0 is the no-effect control and ±100 the full control effect
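Luciferase read-out from HCMV-luciferase-infected HFFs (MOI 1 PFU/cell) 72 h post infection at 37C; compounds added after 16 h cell attachment; activity normalized between buffer-only basal and Salinomycin (10uM) inhibitor controls.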
HCV inh = HCV inhibition; Huh7.5.1 HCVcc-Cre infection, luciferase reporter, 44 h; Potency, µM (highest dose often 41.8 µM), inactives show at the top dose activity change, negative = inhibition, hits mostly inhibitors; actives 3.4% (n = 340,000); AID 651820; further: potency means the concentration at half of the fitted maximal effect; on the % scale 0 is the no-effect control and ±100 the full control effect
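Cells (1,000/well) were plated 4 h before compound, then infected with HCVcc-Cre virus (~0.5 moi). After 44 h further culture, infection was read as luciferase luminescence following a 15 min substrate incubation at room temperature.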
Pf growth 96h = P. falciparum growth inhibition at 96 hour, primary screen for plastid delayed-death inhibitors. P. falciparum luciferase reporter growth, 96 h. actives 6.9% (n = 320,000). Potency, µM (highest dose often 28.7 µM), for inactives: at the highest dose activity change, negative = inhibition, usual class: inhibitors; further: potency means the concentration at half of the fitted maximal effect; on the % scale 0 is the no-effect control and ±100 the full control effect
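Plates of compound plus infected erythrocytes (2% hematocrit, 0.05% parasitemia final) incubate 96 hours, 37 C, 5% CO2. Detection reagent added; reduced luminescence from the parasites' luciferase reporter flags inhibition.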
The depositor's hits bear a star; u = inconclusive; x = no result shown; [ ] = remark or other dose. Unless noted, the call rests on the fitted dose curve; in most records, active means well fitted inhibition curve with a large enough effect; inconclusive means small, poorly fitted or top-dose-only effect, or another doubt; inactive means no such curve, though single readings can be large or run the other way.

SMILES	Shiga toxin inh	Pf growth 48h	CHX counter	HCMV antiviral	HCV inh	Pf growth 96h
C=CCSc1nnc(-c2nnc(SCC=C)n2-c2ccccc2)n1-c1ccccc1	-9.8	u	5.8	u	-5.1%	6.57µM*
COc1ccc(CNCCC(c2ccccc2)c2ccc(OC(C)C)cc2)cc1OC (stereo not drawn)	-7.2	9.28µM*	-10.1	-36.8	11.2µM*	u
CCOc1ccc(Nc2cc(C)c(C#N)c3nc4ccccc4n23)cc1	x	x	x	-1.7	x	x
Cc1nn(-c2ccc([N+](=O)[O-])cc2)c2c1C(c1cccc(Br)c1)N1C(=N2)C(=O)Nc2ccccc21 (stereo not drawn)	-3.6	1.31µM*	-1.3	u	-23.7%	1.04µM*
Cc1cccc(Cc2c(C)nc3nc(SCC(=O)NCc4ccccc4)nn3c2C)c1	x	x	x	14.0	x	x
COC(=O)C1=C(C)NC(C)=C(C(=O)OCCN2CCN(C(c3ccccc3)c3ccccc3)CC2)C1c1cccc([N+](=O)[O-])c1 (stereo not drawn)	x	1.69µM*	x	-64.4*	x	2.39µM*
Cc1cc(Nc2ccccc2C(=O)O)nc2nc3ccccc3c(=O)n12	-14.4	u	-1.4	91.7	10.1%	25.2%
O=C(CSc1nc(-c2ccco2)cc(C(F)(F)F)n1)Nc1ccc2c(c1)CCC2	1.4	-19.5%	-1.5	-22.0	u	x
O=C(O)CCc1cc(F)c(S(=O)(=O)N2CCN(S(=O)(=O)c3ccc4c(c3)OCCO4)CC2)cc1F	-6.5	x	-2.1	x	x	x
CCOC(=O)c1cccc(NC(=O)CCc2c(C)nc3cc(-c4ccc(Cl)cc4)nn3c2C)c1	x	x	x	-38.2	x	x
COCCC(=O)N1CCC(Oc2ccc(C(=O)N(C)CCCC3CCCC3)cc2)CC1	56.8*	u	26.1*	u	u	u
CCOC(=O)c1c(-c2ccc(Cl)cc2)csc1NC(=O)CNCc1ccco1	-5.8	u	-2.3	-36.0	u	u
Cn1cc(C(=O)NCc2ccc(Cl)cc2)c(=O)c2cc(S(=O)(=O)N3CCOCC3)ccc21	-13.7	u	-1.0	52.5	7.8%	6.1%
CN(C)C(=O)Oc1ccc(-c2cn3cc(Cl)ccc3n2)cc1	55.3*	170.2%	50.4*	78.8	-18.7%	250.6%
CC/C(C)=N\Nc1nc(-c2cc3cc(OC)ccc3oc2=O)cs1	73.0*	51.4%	34.0*	29.8	8.91µM*	167.1%
COc1cccc(Nc2nc3c(S(=O)(=O)c4cc(C)ccc4C)nnn3c3ccsc23)c1	x	x	x	3.0	x	x
COc1cccc(-n2c(-c3ccco3)nc3nc4ccccc4nc32)c1	-3.8	2.3%	-3.0	u	-0.1%	3.29µM*
COc1ccc(C2CC(=O)c3cc(OC)ccc3O2)cc1 (stereo not drawn)	x	x	x	21.1	3.5%	x
Cc1c(C(=O)Nc2ccc(C(=O)O)cc2)nnn1-c1ccccc1	x	x	x	-74.4*	x	x
CC(=C/c1ccco1)/C=N/NC(=O)c1ccncc1	21.5	3.6%	-2.6	-23.4	8.0%	73.1%
COC(=O)NC(=S)Nc1ccc(Oc2ccc(Cl)cc2)c(Cl)c1	-8.0	u	6.3	-5.7	-23.5%	x
CC(=O)Nc1ccccc1NC(=O)C/C(C)=N/NC(=O)c1ccncc1	-3.0	16.2%	11.6	-88.6*	24.3%	-3.6%
COC1=C(N)C(=O)c2nc(-c3nc(C(=O)O)c(C)c(-c4ccc(OC)c(OC)c4O)c3N)ccc2C1=O	-13.4	0.0522µM*	-4.5	x	0.316µM*	0.0185µM*
O=C1c2ccccc2C(=O)N1Cc1cnc(N2CCN(c3ccccc3)CC2)s1	-13.1	-13.6%	1.0	-35.0	-5.1%	13.7%
O=C(/C=C/C=C/c1ccccc1)CC1(O)C(=O)Nc2ccccc21 (stereo not drawn)	37.3	14.9%	18.5*	127.1	14.8%	u
SMILES	Shiga toxin inh	Pf growth 48h	CHX counter	HCMV antiviral	HCV inh	Pf growth 96h
O=C(COc1ccccc1Br)NCCc1nc2ccccc2[nH]1	-5.3	-2.5%	0.9	-31.1	8.7%	-24.8%
C=CCSc1nnc(-c2sc(-c3ccccc3)nc2C)n1C	16.6	-8.0%	41.6*	23.4	-10.0%	15.9%
CCN(CC)CC(=O)N1CCCC(N2CCN(c3cccc(C(F)(F)F)c3)CC2)C1 (stereo not drawn)	8.9	2.1%	6.3	-11.2	u	9.28µM*
COc1ccc(/C=N/NC(=O)c2ccc(O)cc2)cc1CN1CCCc2ccccc21	16.4	u	10.7	61.3	u	2.33µM*
CC(=O)NC(N(C#N)c1nc(Cl)nc(N(C)C)n1)C(Cl)(Cl)Cl (stereo not drawn)	3.9	13.0%	0.3	14.4	0.1%	46.1%
CCCN(CCC)c1nc2ccccc2nc1C(C#N)C(=O)OCCOC (stereo not drawn)	-11.3	u	-3.2	3.1	u	8.1%
O=C1C=C(c2ccc(-c3ccccc3)c(F)c2)C[C@@H](c2ccc(Cl)cc2)C1	x	25.1%	x	0.1	6.9%	u
